# Laboratory results taken from the supplement of paper PMC6992640.
# System: HCI01 (cells of a triple-negative basal-like breast cancer xenograft)
# Test: cell viability of combination (% of vehicle); higher = less cytotoxic
# Settings: 1 µM; 72 h; partner dose: 10 nM
# Protocol: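 PDX cells were treated for 72 h with each drug at 1 µM plus carfilzomib (10 nM; 100 nM for WHIM2). Luciferase viability is expressed as percent of vehicle.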
row,Structure (SMILES),cell viability of combination
1,CN1CCN(c2ccc(C(=O)/N=c3\[nH][nH]c4ccc(Cc5cc(F)cc(F)c5)cc34)c(NC3CCOCC3)c2)CC1 [Entrectinib] + CC(C)C[C@H](NC(=O)[C@H](CCc1ccccc1)NC(=O)CN1CCOCC1)C(=O)N[C@@H](Cc1ccccc1)C(=O)N[C@@H](CC(C)C)C(=O)[C@@]1(C)CO1 [Carfilzomib],90.7
2,C#Cc1cccc(Nc2ncnc3cc(OCCOC)c(OCCOC)cc23)c1 [Erlotinib] + CC(C)C[C@H](NC(=O)[C@H](CCc1ccccc1)NC(=O)CN1CCOCC1)C(=O)N[C@@H](Cc1ccccc1)C(=O)N[C@@H](CC(C)C)C(=O)[C@@]1(C)CO1 [Carfilzomib],66.8
3,CCc1cnn2c(NCc3ccc[n+]([O-])c3)cc(N3CCCCC3CCO)nc12 (stereo unspecified) + CC(C)C[C@H](NC(=O)[C@H](CCc1ccccc1)NC(=O)CN1CCOCC1)C(=O)N[C@@H](Cc1ccccc1)C(=O)N[C@@H](CC(C)C)C(=O)[C@@]1(C)CO1 [Carfilzomib],33.6
4,C=CC(=O)N1CCC(Oc2cc3c(Nc4ccc(Cl)c(Cl)c4F)ncnc3cc2OC)CC1 [Poziotinib] + CC(C)C[C@H](NC(=O)[C@H](CCc1ccccc1)NC(=O)CN1CCOCC1)C(=O)N[C@@H](Cc1ccccc1)C(=O)N[C@@H](CC(C)C)C(=O)[C@@]1(C)CO1 [Carfilzomib],52.8
5,Br.Cc1ccc(Sc2ccccc2N2CCNCC2)c(C)c1 + CC(C)C[C@H](NC(=O)[C@H](CCc1ccccc1)NC(=O)CN1CCOCC1)C(=O)N[C@@H](Cc1ccccc1)C(=O)N[C@@H](CC(C)C)C(=O)[C@@]1(C)CO1 [Carfilzomib],98.3
6,COc1cccc2c1C(=O)c1c(O)c3c(c(O)c1C2=O)C[C@@](O)(C(C)=O)C[C@@H]3O[C@H]1C[C@H](N)[C@H](O)[C@H](C)O1.Cl [Daunorubicin HCl] + CC(C)C[C@H](NC(=O)[C@H](CCc1ccccc1)NC(=O)CN1CCOCC1)C(=O)N[C@@H](Cc1ccccc1)C(=O)N[C@@H](CC(C)C)C(=O)[C@@]1(C)CO1 [Carfilzomib],79.9
7,CCOC(=O)c1c(CSc2ccccc2)n(C)c2cc(Br)c(O)c(CN(C)C)c12.Cl [Arbidol HCl] + CC(C)C[C@H](NC(=O)[C@H](CCc1ccccc1)NC(=O)CN1CCOCC1)C(=O)N[C@@H](Cc1ccccc1)C(=O)N[C@@H](CC(C)C)C(=O)[C@@]1(C)CO1 [Carfilzomib],76.6
8,CC(C)c1nc(CN(C)C(=O)NC(C(=O)NC(Cc2ccccc2)CC(O)C(Cc2ccccc2)NC(=O)OCc2cncs2)C(C)C)cs1 (stereo unspecified) [Ritonavir] + CC(C)C[C@H](NC(=O)[C@H](CCc1ccccc1)NC(=O)CN1CCOCC1)C(=O)N[C@@H](Cc1ccccc1)C(=O)N[C@@H](CC(C)C)C(=O)[C@@]1(C)CO1 [Carfilzomib],73
9,CC(C)(C)c1ccc(C(O)CCCN2CCC(C(O)(c3ccccc3)c3ccccc3)CC2)cc1 (stereo unspecified) [Terfenadine] + CC(C)C[C@H](NC(=O)[C@H](CCc1ccccc1)NC(=O)CN1CCOCC1)C(=O)N[C@@H](Cc1ccccc1)C(=O)N[C@@H](CC(C)C)C(=O)[C@@]1(C)CO1 [Carfilzomib],77.1
10,CC(C)C1=CC(=C2NNC(=O)N2c2ccc3c(ccn3C)c2)C(=O)C=C1O [Ganetespib (STA-9090)] + CC(C)C[C@H](NC(=O)[C@H](CCc1ccccc1)NC(=O)CN1CCOCC1)C(=O)N[C@@H](Cc1ccccc1)C(=O)N[C@@H](CC(C)C)C(=O)[C@@]1(C)CO1 [Carfilzomib],66.1
11,Cl.Cl.Fc1ccc(C(c2ccc(F)cc2)N2CCN(CC=Cc3ccccc3)CC2)cc1 [Flunarizine 2HCl] + CC(C)C[C@H](NC(=O)[C@H](CCc1ccccc1)NC(=O)CN1CCOCC1)C(=O)N[C@@H](Cc1ccccc1)C(=O)N[C@@H](CC(C)C)C(=O)[C@@]1(C)CO1 [Carfilzomib],103
